Sampled rows, rich in hits. Any-hit rate of the full collection: about 21%.
Cycloheximide cs: Cycloheximide Counterscreen for Small Molecule Inhibitors of Shiga Toxin | cell reporter, cycloheximide protein synthesis inhibition counterscreen | max response, % | 12% of 300,000 active | AID 2314, 2010; in the data active = max response mostly above about 13%, no sharp cut-off; inactive = mostly below about 14%; note: read at 38.3 µM for the half of the compounds with a filed dose; 0% is about no effect
Pf growth 96h: Primary qHTS for delayed death inhibitors of the malarial parasite plastid, 96 hour incubation; P. falciparum luciferase reporter growth, 96 h; 6.9% of 320,000 active; Potency, µM (highest dose often 28.7 µM), for inactives: top-dose activity change, negative = inhibition, usual class: inhibitors; note: potency is the fitted concentration of half-maximal effect; % is set by controls: 0 for no effect and ±100 for the full control effect
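Two parasite generations (96 h, 37 C, 5% CO2) of compound exposure in infected erythrocytes (0.05% parasitemia, 2% hematocrit). Luciferase-reporter P. falciparum; decreased luminescence indicates inhibited growth, aimed at apicoplast-acting delayed death.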
Shiga toxin inh: A qHTS for Small Molecule Inhibitors of Shiga Toxin; 9.2% of 290,000 active; inhibition, % at 38.7 µM; Vero cells, Shiga toxin protein synthesis inhibition reporter; in the data active = inhibition mostly above about 28%, no sharp cut-off; inactive = mostly below about 43%; note: 0% is about no effect
Sm TGR block: qHTS Assay for the Inhibitors of Schistosoma Mansoni Peroxiredoxins. Schistosoma mansoni thioredoxin glutathione reductase (TGR), Q962Y6. purified TGR, DTNB reduction, TNB absorbance 405 nm. Potency, µM (doses to about 114 µM), for the others: at the top dose activity change, negative = inhibition, hits mostly inhibitors. 3% of 360,000 active; note: potency is the fitted concentration of half-maximal effect; % is set by controls: 0 for no effect and ±100 for the full control effect; nearly all actives have a fitted effect of over 60% in size
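TGR 20 nM + NADPH 100 uM (dispensed conc.), cpd preinc 15 min RT; start with NADPH (500 uM addition) then DTNB (15 mM addition). Kinetic TNB absorbance, 405 nm filter. Four-parameter Hill fit across titration.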
Pf growth 48h: Primary qHTS for delayed death inhibitors of the malarial parasite plastid, 48 hour incubation; P. falciparum luciferase growth in erythrocytes, 48 h; Potency, µM (highest dose often 28.7 µM), for inactives: top-dose activity change, negative = inhibition, usual class: inhibitors; 5.9% of 310,000 active; AID 504832, 2011; note: potency is the fitted concentration of half-maximal effect; % is set by controls: 0 for no effect and ±100 for the full control effect
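Growth was read as firefly luciferase luminescence after a 48 h, 37 C, 5% CO2 exposure of compounds to reporter-bearing P. falciparum cultures (0.1% parasitemia, 2% hematocrit final) in Albumax-supplemented RPMI 1640.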
NS1 inh: qHTS Assay for Inhibitors of Influenza NS1 Protein Function | 0.4% of 270,000 active | AID 2326, 2010 | Potency, µM (titrated, usually from 46.1 µM), inactives show at the highest dose activity, positive = more growth; calls by dose curve; note: potency is the fitted concentration of half-maximal effect; actives are rising curves; nearly all actives have a fitted effect of over 50% in size
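Compounds were scored for reversing the slow growth caused by influenza A NS1 in S. cerevisiae, measured by optical density at 600 nm. Assay medium contained 2% galactose at pH 6.0; NS1-free yeast of the same strain were the positive control.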
An asterisk follows results filed as active; [ ] = another dose, or the depositor's remark. Unless noted, calls come from the whole dose curve; as a rule, active = well fitted curve in the direction sought with a large enough effect; inconclusive = small, poorly fitted or top-dose-only effect, or another doubt; inactive = no such curve, though single readings can be large; an effect the other way counts as inactive or inconclusive.

What do the screens show for `CC(C)NCC[C@@H](O)c1cc2ccccc2o1`?
NS1 inh: -1.4%

How did CCCCC(=O)NC(c1ccco1)c1c(O)ccc2ccccc12 (centres undefined) do in these assays?
Cycloheximide cs: -0.5; Pf growth 96h: inconclusive; Shiga toxin inh: 13.1; Sm TGR block: 0.3%; Pf growth 48h: 11.7µM*; NS1 inh: 4.6%

How did Cc1ccc(C(=O)NCCn2cc(SCC(=O)Nc3nnc(C)s3)c3ccccc32)cc1 do in these assays?
Cycloheximide cs: 7.6; Pf growth 96h: 4.15µM*; Shiga toxin inh: -6.6; Sm TGR block: 4.0%; NS1 inh: 1.7%

What do the screens show for `CC(=O)Nc1cccc(-n2cc3c(c2-c2ccccc2Cl)c(=O)n(C)c(=O)n3C)c1`?
Sm TGR block: 5.8%

What do the screens show for `COc1ccc(C(C(=O)NCC2CCCO2)N(C(=O)CNC(=O)c2cccs2)c2ccc(C(C)=O)cc2)cc1OC` (centres undefined)?
Cycloheximide cs: 8.2; Pf growth 96h: inconclusive; Shiga toxin inh: 14.8; Pf growth 48h: 11.7µM*; NS1 inh: 4.9%

Results for CC(Oc1cccc(F)c1)C(=O)Nc1ccc(N2CCOCC2)cc1 (centres undefined) ?
Pf growth 96h: -5.0%; Sm TGR block: -2.3%; Pf growth 48h: 0.0%

Results for CC(C)NC(=O)CC(=O)N/N=C/c1cccs1 ?
Cycloheximide cs: -3.1; Pf growth 96h: 1.8%; Shiga toxin inh: -8.7; Sm TGR block: -3.9%; Pf growth 48h: inconclusive; NS1 inh: 5.2%

Results for COc1cc(NC(=O)Cn2cnc(S(=O)(=O)N3CCOCC3)c2)cc(OC)c1OC ?
Cycloheximide cs: 4.4; Pf growth 96h: inconclusive; Shiga toxin inh: -5.8; Sm TGR block: -4.7%; Pf growth 48h: -3.6%; NS1 inh: -0.9%

What do the screens show for `FC(F)(F)C(F)(F)C(F)(F)C(F)(F)C(F)(F)C(F)(F)F`?
Pf growth 96h: -4.1%; Pf growth 48h: 0.0%

Results for Cc1[nH]c2c(ccc3ccccc32)c1C1C(CCN)C1(C)C (centres undefined) ?
Cycloheximide cs: -2.1; Shiga toxin inh: -14.8; Sm TGR block: 6.9%; Pf growth 48h: 10.4µM*; NS1 inh: 2.8%

Results for CN(CCOc1ccc(C[C@H](Nc2ccccc2C(=O)c2ccccc2)C(=O)O)cc1)c1ccccn1 ?
NS1 inh: -3.1%

How did CCOC(=O)/C(C#N)=N/Nc1ccccc1C(=O)O do in these assays?
Cycloheximide cs: -3.0; Pf growth 96h: 10.4µM*; Shiga toxin inh: 0.9; Sm TGR block: 7.7%; Pf growth 48h: inconclusive; NS1 inh: -3.9%

What do the screens show for `OCc1cn(-c2ccccc2)nc1-c1ccc(Br)cc1`?
Cycloheximide cs: 31.9*; Pf growth 96h: inconclusive; Shiga toxin inh: 33.3*; Sm TGR block: 14.4%; Pf growth 48h: 83.3%; NS1 inh: -30.4%

Results for O=C(N/N=C/c1ccccc1)c1ccc(N2CCOCC2)c([N+](=O)[O-])c1 ?
Cycloheximide cs: 3.3; Pf growth 96h: 2.6%; Shiga toxin inh: -0.9; Sm TGR block: 0.7%; Pf growth 48h: -10.6%; NS1 inh: inconclusive

What do the screens show for `O=Cc1ccc2noc(-c3ccc(Cl)cc3)c2c1`?
Cycloheximide cs: 31.7; Shiga toxin inh: 55.3; Sm TGR block: 50.1µM*; Pf growth 48h: 20.4%; NS1 inh: -15.4%

How did CCN1CCC(NC(=O)Nc2cc(Cl)ccc2OC)CC1 do in these assays?
Cycloheximide cs: -0.8; Pf growth 96h: 495.8%; Shiga toxin inh: 6.7; Sm TGR block: 3.6%; Pf growth 48h: 26.0%[5.75 µM]

What do the screens show for `COc1cc(OC)c(N(C)S(=O)(=O)c2cccc(C(=O)Nc3nc(C)cs3)c2)cc1Cl`?
Pf growth 96h: inconclusive; Sm TGR block: -17.4%; Pf growth 48h: 13.1µM*

How did CC(NC(=O)c1ccco1)C(c1cccs1)N1CCN(c2ccccc2)CC1 (centres undefined) do in these assays?
Cycloheximide cs: -1.5; Pf growth 96h: 13.1µM*; Shiga toxin inh: -5.5; Sm TGR block: -3.3%; Pf growth 48h: 11.7µM*; NS1 inh: -52.6%

What do the screens show for `CCC(C)Sc1nc(O)c(Cc2ccccc2)c(=O)[nH]1` (centres undefined)?
Cycloheximide cs: -2.3; Pf growth 96h: 2.62µM*; Shiga toxin inh: -1.2; Sm TGR block: -14.9%; NS1 inh: 3.9%

Results for Cc1ccc(-c2nc(N)sc2-c2ccc(C)cc2)cc1 ?
Cycloheximide cs: -3.6; Pf growth 96h: -14.9%; Shiga toxin inh: -18.0; Sm TGR block: 6.9%; Pf growth 48h: -5.8%

What do the screens show for `CCOC(=O)c1c(NC(=O)CN2CCN(C(=O)C3CCCO3)CC2)sc(C)c1C` (centres undefined)?
Cycloheximide cs: -1.8; Pf growth 96h: -5.8%; Shiga toxin inh: -10.2; Sm TGR block: -10.8%; Pf growth 48h: inconclusive; NS1 inh: 11.1%

Results for O=C(NCC1CCCO1)c1cccc(NS(=O)(=O)c2ccccc2)c1 (centres undefined) ?
Pf growth 96h: inconclusive; Sm TGR block: 0.4%; Pf growth 48h: -2.2%

What do the screens show for `O=C1C=C(NCCN2CCOCC2)C(=O)c2cnccc21`?
Cycloheximide cs: -11.8; Pf growth 96h: 1.65µM*; Shiga toxin inh: -31.1; Sm TGR block: -25.9%; Pf growth 48h: 1.47µM*; NS1 inh: -39.7%

What do the screens show for `CCc1nc(N2CCN(C(=O)c3ccccc3)CC2)c(C#N)c2c1COC(C)(C)C2`?
Cycloheximide cs: -6.2; Pf growth 96h: inconclusive; Shiga toxin inh: -20.4; Sm TGR block: 0.0%; Pf growth 48h: 9.28µM*; NS1 inh: -15.2%

Results for COc1ccc(-c2cc(C)no2)cc1S(=O)(=O)Nc1cccc(C(F)(F)F)c1 ?
Sm TGR block: 2.8%

How did COc1cccc(-n2c(SCC(=O)NCCC3=CCCCC3)nc3n[nH]c(C)c3c2=N)c1 do in these assays?
Cycloheximide cs: 0.6; Pf growth 96h: inconclusive; Shiga toxin inh: -14.3; Sm TGR block: 4.7%; Pf growth 48h: 9.28µM*; NS1 inh: 0.0%

How did Cc1cc(C(C)(C)C)c(OC(=O)[C@@H]2OC(c3ccccc3)=C[C@H]2c2ccccc2)c(C(C)(C)C)c1 do in these assays?
Pf growth 96h: inconclusive; Sm TGR block: -12.5%; Pf growth 48h: 5.22µM*

What do the screens show for `CCOc1ccc(C(=O)Nc2ccc3c(c2)OCCO3)cc1`?
Cycloheximide cs: 34.5*; Pf growth 96h: 428.7%; Shiga toxin inh: 48.6*; Sm TGR block: inconclusive; Pf growth 48h: 122.6%; NS1 inh: -18.8%

Compound activity (PubChem)
